This note sets out measurements from the supplement of paper PMC11150407.

Where a name gives a salt, the structure may show the parent alone. Among all 2,100 compounds or so, about 180 (8.6%) showed an effect of 50% or more. This excerpt belongs to a sample that is enriched for strong results.

This assay deals with MOLM1 and UCSD/AML1 (averaged). In words: cell viability relative to DMSO control (POC); higher = less growth inhibition. As to conditions: 1 µM; 72 h. The protocol: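 Primary viability screen in the 3q26 EVI1-high AML cell lines MOLM1 and UCSD/AML1 (1.5e3 cells/well, 384-well), compounds at 1 uM for 72 h. ATP CellTiter-Glo read-out given as percent of viable cells over DMSO control (POC), averaged over duplicates. DMSO was the negative control and 5 uM etoposide the positive control. This mapping covers the MicroSource Spectrum and Selleck anticancer libraries (drug names).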
Consider `O=C(Nc1ccc(OC(F)(F)F)cc1)c1sccc1NCc1ccnc2ccccc12`, for which the cell viability stood at 64.7%.

Turning to `COc1ccc2c(c1)O[C@@H]1COc3cc(OC)c(OC)cc3[C@@H]1C2=O`, the cell viability worked out at 102%.

For `C=C(C)[C@@H]1CC=C(CO)CC1`, the cell viability worked out at 88.1%.

`Cc1cc(=O)oc2cc(O)c(O)cc12`: the cell viability amounted to 98.5%.

For the molecule `Nc1ncnc2c1ncn2[C@@H]1O[C@H](CO)[C@@H](O)[C@@H]1O`, the cell viability worked out at 93.9%.

Regarding `Nc1ncnc2c1ncn2[C@@H]1O[C@H](CO)[C@@H](O)[C@H]1O`, the cell viability stood at 105%.

On to `OC[C@H]1O[C@@H](n2cnc3c(NCc4ccco4)ncnc32)[C@H](O)[C@@H]1O`, for which the cell viability worked out at 5.88%.

`CC(C)CCCC(C)C1CCC2C3=CCC4CC(O)CCC4(C)C3CCC21C` (centres undefined): the cell viability was 93%.

With `COC(=O)CC[C@@H](C)[C@H]1CC[C@H]2[C@@H]3CC[C@@H]4C[C@H](O)CC[C@]4(C)[C@H]3C[C@H](O)[C@]12C`, the cell viability stood at 97.4%.

For the molecule `N=C(N)NCCCCNC(=N)N`, the cell viability was 102%.

`COc1ccc(-c2coc3c(O)c(O)c(OC)cc3c2=O)cc1`: the cell viability turned out to be 111%.

`COc1c(O)cc2c(-c3ccccc3)cc(=O)oc2c1OC`: the cell viability was 92.8%.

With `CCCSc1ccc2[nH]c(NC(=O)OC)nc2c1`, the cell viability came to 12.4%.

In the case of `COC(=O)Nc1nc2cc(Sc3ccccc3)ccc2[nH]1`, the cell viability worked out at 41.9%.

In the case of `COC(=O)[C@@H]1OC(=O)C2OC23[C@@]1(C)CCC1[C@]2(C)C(C[C@@H](O)[C@]13C)C(C)(C)[C@H](OC(C)=O)C[C@@H]2OC(C)=O` (some centres undefined), the cell viability was found to be 111%.

Take `O=C(O)CCCN1C(=O)c2cccc3cccc(c23)C1=O`: the cell viability turned out to be 103%.

For the molecule `COc1cc2cc3c4cc(OC)c(OC)cc4cc[n+]3c(C)c2cc1OC`, the cell viability was determined as 99.6%.

Take `C[C@H]1[C@H](C)CC[C@]2(C(=O)O)CC[C@]3(C)C(=CC[C@@H]4[C@@]5(C)C[C@@H](O)[C@H](O)[C@@](C)(CO)[C@@H]5[C@H](O)C[C@]43C)[C@H]12`: the cell viability worked out at 86.8%.

As for `O=C(Nc1ccccc1-c1cn2c(CN3CCNCC3)csc2n1)c1cnc2ccccc2n1`, the cell viability was 95.6%.

`COc1cc(OC)c2c(=O)c(-c3ccc4c(c3)OCO4)coc2c1`: the cell viability came out at 127%.

In the case of `COC(=O)C[C@H]1C(C)(C)[C@@H](O)[C@@H]2CC3=C4CC(O)O[C@@H](c5ccoc5)[C@]4(C)CCC3[C@@]1(C)C2=O` (stereo partly drawn) [3,16-DIDEOXYMEXICANOLIDE-3beta-DIOL], the cell viability turned out to be 86.1%.

For the molecule `C#Cc1cccc(Nc2ncnc3cc(OCCOC)c(OCCO)cc23)c1`, the cell viability worked out at 65.1%.

`COc1cc2ncnc(Nc3cccc(Br)c3)c2cc1OC`: the cell viability amounted to 61.8%.

With `C#Cc1cccc(Nc2ncnc3cc(OC)c(OCCCCCCC(=O)NO)cc23)c1`, the cell viability was 22.2%.

Regarding `COc1cc2c(N3CCN(C(=O)Nc4ccc(OC(C)C)cc4)CC3)ncnc2cc1OCCCN1CCCCC1` [Tandutinib (MLN518)], the cell viability was 73.6%.

For `C#Cc1cccc(Nc2ncnc3cc(OCCOC)c(OCCO)cc23)c1` [OSI-420 (Desmethyl Erlotinib)], the cell viability turned out to be 42.9%.

On to `COc1ccc(-c2cc(=O)c3c(O)cc(OC)cc3o2)cc1`, for which the cell viability came out at 110%.

Regarding `CC(=O)C12OC(C)(c3ccccc3)OC1CC1C3CCC4=CC(=O)CCC4(C)C3CCC12C` (centres undefined), the cell viability was found to be 89.4%.

Regarding `CCC(C)C(=O)OC1[C@@H]2CC3=C4CC(=O)O[C@@H](c5ccoc5)[C@]4(C)CCC3[C@@](C)(C2=O)[C@@H](CC(=O)OC)C1(C)C` (some centres undefined), the cell viability is 99.4%.

Turning to `CC(C)CCC[C@@H](C)[C@H]1CC[C@H]2[C@@H]3C[C@@H](O)[C@@]4(O)C[C@@H](O)CC[C@]4(C)[C@H]3CC[C@]12C` [CHOLESTAN-3beta,5alpha,6beta-TRIOL], the cell viability is 102%.

Turning to `CC(=O)O[C@H]1CC[C@]2(C)C(C[C@@H](OC(C)=O)[C@]3(C)C4=CC(=O)O[C@H](c5ccoc5)[C@@]4(C)CCC23)C1(C)C` (stereo partly drawn) [3-DEOXO-3beta-ACETOXYDEOXYDIHYDROGEDUNIN], the cell viability stood at 92.3%.

As to `CC(C)c1cc(-c2n[nH]c(=O)n2-c2ccc3c(ccn3C)c2)c(O)cc1O` [Ganetespib (STA-9090)], the cell viability was 2.49%.

As to `CC(=O)O[C@H]1C[C@@H](O)C(C)(C)[C@@H]2C[C@@H](OC(C)=O)[C@]3(C)[C@H](CC[C@@]4(C)[C@@H](c5ccoc5)OC(=O)[C@H]5O[C@@]534)[C@@]12C`, the cell viability stood at 104%.

As to `O=c1cc(-c2ccccc2)oc2cc(O)c(O)cc12`, the cell viability is 96.6%.

Turning to `COc1cc(Nc2ncc3c(n2)-c2ccc(Cl)cc2C(c2c(F)cccc2OC)=NC3)ccc1C(=O)O` [MLN8237 (Alisertib)], the cell viability is 49.6%.

With `C=C1[C@H]2CC[C@@]3(C)[C@H](c4ccoc4)OC(=O)C[C@]13O[C@H]1C[C@H](O)C(C)(C)[C@H](CC(=O)OC)[C@]12C` [3-DEOXY-3beta-HYDROXYANGOLENSIC ACID METHYL ESTER], the cell viability was 97.7%.

Consider `C[C@@H]1CC[C@@]2(OC1)O[C@H]1C[C@H]3[C@@H]4CC=C5C[C@@H](O)CC[C@]5(C)[C@H]4CC[C@]3(C)[C@H]1[C@@H]2C`, for which the cell viability is 93.7%.

On to `O=c1cc(-c2ccc(O)cc2)oc2cc(O[C@@H]3O[C@H](CO)[C@@H](O)[C@H](O)[C@H]3O)cc(O)c12`, for which the cell viability was found to be 104%.

For the molecule `O=C(O)c1cc2ccccc2[nH]1`, the cell viability is 118%.

Turning to `O=C(O)CCc1nc(-c2ccccc2)c(-c2ccccc2)o1`, the cell viability was 45.5%.

Consider `O=C(O)CCC(=O)c1ccc(-c2ccccc2)cc1`, for which the cell viability amounted to 93.4%.

For the molecule `O=C(O)CCCc1ccccc1`, the cell viability was 90.8%.

As to `C[C@]1(O)C[C@@H](c2nc(-c3ccc4ccc(-c5ccccc5)nc4c3)c3c(N)nccn32)C1` [OSI-906 (Linsitinib)], the cell viability stood at 100%.

For `O=C(Nc1cccc(Cl)c1)Nc1ncc(CCNc2ncnc3ccsc23)s1` [SNS-314 Mesylate], the cell viability came to 60%.

For `CC1(C)[C@@H](O[C@H]2O[C@H](C(=O)O)[C@@H](O)[C@H](O)[C@H]2O[C@@H]2O[C@H](C(=O)O)[C@@H](O)[C@H](O)[C@H]2O)CC[C@]2(C)[C@H]3C(=O)C=C4[C@@H]5C[C@@](C)(C(=O)O)CC[C@]5(C)CC[C@@]4(C)[C@]3(C)CC[C@@H]12`, the cell viability was determined as 96.4%.

In the case of `COc1cc(/C=C/C(=O)O)cc(OC)c1OC`, the cell viability came to 118%.

On to `COc1cc([C@@H]2c3cc4c(cc3[C@@H](O[C@@H]3O[C@@H]5CO[C@@H](C)O[C@H]5[C@H](O)[C@H]3O)[C@H]3COC(=O)[C@H]23)OCO4)cc(OC)c1O`, for which the cell viability turned out to be 59.4%.

Take `COc1cc([C@@H]2c3cc4c(cc3[C@@H](O[C@@H]3O[C@@H]5CO[C@@H](c6cccs6)O[C@H]5[C@H](O)[C@H]3O)[C@H]3COC(=O)[C@H]23)OCO4)cc(OC)c1O` [Teniposide (Vumon)]: the cell viability worked out at 12.4%.

As for `COc1cc([C@@H]2c3cc4c(cc3[C@@H](O[C@@H]3O[C@@H]5CO[C@@H](c6cccs6)O[C@H]5[C@H](O)[C@H]3O)[C@H]3COC(=O)[C@H]23)OCO4)cc(OC)c1O`, the cell viability came to 27.5%.
